Screening results as filed in PubChem.
The sample as a whole holds a higher share of hits than the screen did.
MgrA DNA FP: S. aureus MgrA activity modulators, primary screen, biochemical, S. aureus Newman, fluorescence polarization; MgrA-DNA binding; inhibition, % (no concentration beside the values); AID 602314, 2012; 0.13% of 84,000 active; in the data active = inhibition above about 30%, passing the limit was not always enough;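 also: 0% = protein plus DNA without compound and 100% = DNA alone without protein; higher means less MgrA bound to DNA so lower polarization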
Starred values were filed as active, the others as inactive.

SMILES | MgrA DNA FP
CCc1ccc(N2C(=O)/C(=C/c3ccc(OCC(=O)O)c(OC)c3)C(=O)NC2=S)cc1 | 18.0
COc1ccc2cc(/C(C)=N/OC(=O)Nc3ccc(OC(F)(F)F)cc3)ccc2c1 | 1.8
C=CCNc1c2c(nc3cc(-c4cc(OC)cc(OC)c4)nn13)CCC2 | -3.3
CC(C)(C)c1nc(NCc2cccs2)c2nnn(Cc3ccccc3Cl)c2n1 | -2.1
Cc1ccc(C)n1CCC(=O)O | 103.4*
O=C(OCC1c2ccccc2-c2ccccc21)ON1C(=O)CCC1=O | 68.4*
CCOc1ccc(NC2=CC(=O)C=CC2=O)cc1 | 56.0*
O=C(COc1ccccc1)ON1C(=O)CCC1=O | -3.2
Cc1ccc(/C=C2\CC/C(=C\c3ccc(C)o3)C2=O)o1 | 22.9
Cc1ccc(C)n1C(Cc1c[nH]c2ccccc12)C(=O)O (stereo not drawn) | 65.7*
CCOC(=O)c1ccc2c(c1)C1C=CCC1C(c1ccc(Cl)cc1Cl)N2 (stereo not drawn) | -2.9
O=C1NC(=S)N/C1=C\c1cccc(OCc2ccc(F)cc2)c1 | -2.3
CC(=O)NC(=O)c1cc2cc(Cl)ccc2oc1=Nc1cccc(C(F)(F)F)c1 | 2.3
Nc1ccc(N2CCCC2)cc1 | 56.8*
Cc1cccc(S(=O)(=O)NCc2ccco2)c1 | 1.2
CCN(CC)CCCC(C)Nc1c2ccc(Cl)cc2nc2ccc(OC)cc12 (stereo not drawn) | 60.5*
CC(C)c1ccc([C@@H]2Nc3ccc(C(=O)O)cc3[C@@H]3C=CC[C@@H]32)cc1 | 46.7*
COc1ccc(N2C(=O)/C(=C\c3ccc(C(C)C)cc3)C(=O)NC2=S)cc1 | -0.2
O=C1c2ccccc2CC1Sc1nnc(-c2ccco2)c(-c2ccco2)n1 (stereo not drawn) | 95.7*
N#C/C(=C\c1ccc(/C=C(\C#N)S(=O)(=O)c2ccccc2)cc1)S(=O)(=O)c1ccccc1 | -1.9
O=C1C=CC(=O)C(c2ccc(C(=O)O)cc2)=C1 | 82.8*
N#Cc1cc(Sc2ccc(Cl)cc2)c(-n2nnc3ccccc32)cc1C#N | 0.8
Cc1[nH]c2ccc(C(=O)O)cc2c1CC(=O)O | 5.5
Cc1cc(C)c(C#N)c(SC2CCc3ccccc3C2=O)n1 (stereo not drawn) | 1.4
CCOC(=O)[C@@H]1Nc2ccc(C(=O)O)cc2[C@@H]2C=CC[C@H]12 | 70.7*
SMILES | MgrA DNA FP
O=C(NCCCn1ccnc1)c1cc2nc3c(c(C(F)(F)F)n2n1)CCc1ccccc1-3 | 0.5
CC(CNC(=O)c1cccc(Nc2nc3ccccc3n3cnnc23)c1)c1ccccc1 (stereo not drawn) | -1.8
CCN(CC)Cc1cc(O)c(CN(CC)CC)cc1O | 59.5*
CCCNC(=O)C12CC3CC(CC(C3)C1)C2 | 1.4
COc1cc(-c2nc3cc(Cl)ccc3o2)cc(OC)c1OC | 0.1
Cc1cccc2nc3c(nc12)-c1ccccc1C3=Nc1ccccc1 | -2.7
CN1CCCc2cc(/C=C3\CCC(C4CCCC4)C3=O)ccc21 (stereo not drawn) | -1.3
O=C(Nc1ccc2oc(-c3cc(I)ccc3Cl)nc2c1)c1ncn[nH]1 | 1.3
CCOC(=O)c1ccc(N=Cc2c(O)n(CC)c(=O)[nH]c2=O)cc1 | 4.8
O=C1c2ccccc2-c2nc(-c3ccccc3)cc3cccc1c23 | 3.3
Clc1ccc(-c2nc(N3CCCCC3)c3ccccc3n2)cc1 | 0.9
COc1cc(/C=N/NC(N)=S)cc(OC)c1OC | 2.4
CCOc1ccc(CC#N)cc1OCC | -0.3
CCc1ccc(/C=C(/C#N)C(=O)OC)s1 | 0.9
CCOc1ccc(N/C=C/C(=O)c2ccco2)cc1 | 2.0
COC(=O)C(NC(=O)Nc1ccccc1)C(C)C (stereo not drawn) | -1.4
Cc1ccc(C)n1-c1cccc(C(=O)O)c1 | 102.8*
CCOc1ccc(C=C2C(=O)OC(c3ccccc3)OC2=O)cc1 (stereo not drawn) | 16.0
Cc1ccc(N2C(=O)NC(=O)/C(=C/c3ccc(Br)o3)C2=O)cc1Cl | 48.8*
c1cc(CNc2ccc(N3CCCC3)cc2)ccn1 | 96.8*
Nc1ccc(N2CCCCC2)cc1 | -0.9
CC(C)(C)c1cc(C(C)(C)C)n(-c2ccc(N=Cc3ccccc3O)cc2)n1 | 0.2
COc1ccccc1OCCOc1c(Cl)cc(C=C2C(=O)NC(=O)NC2=O)cc1OC | 3.9
CSc1nc(-c2ccc(Cl)cc2)nn1C(C)=O | 4.0
COC(=O)c1cc(OC)c(OC)cc1NS(=O)(=O)c1ccc(OC)cc1 | -0.8
SMILES | MgrA DNA FP
CCOc1ccc(Nc2cnnc(Nc3ccc(OCC)cc3)n2)cc1 | 0.9
CN(C)CCSc1nc2ccccc2s1 | -1.4
CC(C)(C)c1ccc(N=C(C#N)C2=C(O)c3ccccc3C2=O)cc1 | -1.1
Cc1cc(N)c2ncccc2c1 | -1.9
c1cc2c(cc1CNc1ccc(N3CCCC3)cc1)OCO2 | 18.0
CCN(CC)Cc1cc(C2N(C(C)=O)c3cccc4cccc(c34)N2C(C)=O)ccc1O | -1.2
Cc1noc(C)c1Cc1ccc(C(=O)O)o1 | 3.2
N#Cc1c(-c2ccco2)cc(-c2cccs2)[nH]c1=O | 55.2*
O=c1cc(O)c2sc3nc(-c4ccco4)cc(C(F)(F)F)c3c2[nH]1 | 88.0*
FC(F)(F)c1cc(-c2ccco2)nc(-n2cccn2)n1 | 3.8
CC(C)(C)C1(C)OC(=O)C(=Cc2ccc(Br)o2)C(=O)O1 (stereo not drawn) | 20.3
OCC1CCCCN1C(=S)NCCc1ccccc1 (stereo not drawn) | -2.1
OCC1OC(n2cnc3cncnc32)C(O)C1O (stereo not drawn) | -9.2
Cc1ccc(S(=O)(=O)/C(C#N)=C/c2ccccc2)cc1 | 3.3
Cc1ccc2c(c1)c(C)cc(=O)n2CCC(=O)O | 14.2
CCOc1ccc(NC2=CC(=O)CCC2)cc1 | -1.1
CC(OC(=O)CN1C(=O)COc2ccccc21)C(=O)NCc1cccs1 (stereo not drawn) | 16.2
COC(=O)C(N=Cc1ccccc1)c1ccccc1 (stereo not drawn) | 0.1
O=c1cc(O)c2sc3nc(-c4ccccc4)ccc3c2[nH]1 | 3.3
CC1=C(C)C(=O)N(CCC(=O)O)C1=O | -2.6
COC(=O)C(C)n1cnc2sc3c(c2c1=O)CCCC3 (stereo not drawn) | 1.4
CN1C(=O)CN(C2CCCCC2)C(=O)c2ccccc21 | 1.9
COc1ccc(NCCC(=O)O)cc1 | -0.4
O=C(/C=C/Nc1ccccc1C(F)(F)F)c1ccco1 | 92.6*
COc1ccccc1N=Cc1sc2ccccc2c1O | 4.2
SMILES | MgrA DNA FP
CCCc1oc(C(=O)O)cc1CN(CC)CC | -7.3
CCN(CC)C(=O)c1cccc(-c2nnc(-c3ccccc3)o2)c1 | 1.8
CN1C(=O)/C(=c2/[nH][nH]c(=O)/c2=C\C=C\c2ccccc2)C(=O)c2ccccc21 | 55.7*
O=C1CC(=O)c2ccc3c4c(ccc1c24)C(=O)CC3=O | 93.1*
Cc1ccc(C(=O)Oc2cc(C)nn2Cc2ccccc2)cc1 | -1.3
Cc1onc(-c2ccccc2Cl)c1C(=O)NCCNc1ccc(C(F)(F)F)cc1[N+](=O)[O-] | -3.2
CC1(C)OC(c2ccncc2)OC1(C)C | -2.6
CCOC(=O)N1CCN(C(=S)Nc2ccc3nsnc3c2)CC1 | 2.5
CC(=O)c1ccc2c(c1)C1C=CCC1C(c1ccc(Cl)cc1Cl)N2 (stereo not drawn) | 3.5
O=C(CC12CC3CC(CC(C3)C1)C2)Nc1ccc2[nH]c(=O)[nH]c2c1 | 0.1
O=C(ON=C1C2CC3CC(C2)CC1C3)c1cccc(C(F)(F)F)c1 | -2.9
Cc1nc(-c2ccc(Cl)cc2)sc1C(C)O (stereo not drawn) | -2.5
COc1ccc(C2=NCC(C)(C)CO2)cc1OC | 4.2
CSc1nc2[nH]c(=O)cc(O)c2s1 | 2.2
O=C(/C=C/Nc1cccc(C(F)(F)F)c1)c1ccco1 | 0.1
Cc1cc(NC(=O)Cc2cccc3ccccc23)n[nH]1 | 2.0
